Laboratory results published in publication PMC6212790, “How bacterial xenogeneic silencer rok distinguishes foreign from self DNA in its resident genome”.
Whole data set: some 33,000 sequences, median “e-score” near -0.037, cut for the highest 2% near 0.34. The entries come from a sample that favours the highest values as a whole.

These sequences were tested against T1, GST-Rok (full length) (Bacillus subtilis subsp. subtilis str. …, UniProt O34857 1-191) (assay: protein binding microarray; Rok is a gene silencer of Bacillus subtilis; high values mean tight binding). Settings: protein: recombinant; tags: GST (pTH5325, pDEST15-Magic modified); dsDNA, one strand shown.
T1 sequence: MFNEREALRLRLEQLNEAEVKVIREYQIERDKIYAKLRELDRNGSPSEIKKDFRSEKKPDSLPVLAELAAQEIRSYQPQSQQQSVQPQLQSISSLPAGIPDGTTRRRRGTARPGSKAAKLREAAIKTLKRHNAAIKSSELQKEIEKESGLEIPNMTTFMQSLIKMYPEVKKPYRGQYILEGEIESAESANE
Summary of the method: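 Every oligonucleotide joins a 25-mer constant primer to a 35-mer variable part drawn from a de Bruijn sequence of order 10, so each non-palindromic 8-mer appears at least 32 times and each palindromic 8-mer 16 times. The preference for every 8-mer is reported as a unitless, rank-based enrichment score (E-score). This score spans 0.5 for the most favored 8-mer to −0.5 for the most disfavored.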

Row | Sequence | binding signal
1 | CAGTACTA | 0.279 E-score
2 | AAAATAGT | 0.407 E-score
3 | CTCATAAG | -0.129 E-score
4 | ATTGTTAC | 0.15 E-score
5 | AAACTAAT | 0.332 E-score
6 | ACAACGAC | 0.0795 E-score
7 | GTCATATA | 0.291 E-score
8 | ATTAGAAA | 0.233 E-score
9 | ATATACTG | 0.391 E-score
10 | CTGATAAG | 0.0753 E-score
11 | CCATATAG | 0.0758 E-score
12 | TGTAGAAA | 0.396 E-score
13 | CCAAGTGG | -0.0692 E-score
14 | CAAATTTA | 0.168 E-score
15 | AAAAATAT | 0.319 E-score
16 | ACCGGCCG | -0.0951 E-score
17 | AAGACGTA | 0.132 E-score
18 | ACATTCTC | 0.0677 E-score
19 | GCATGGAA | -0.193 E-score
20 | AACTCAAT | 0.296 E-score
21 | TAAGCCGA | -0.0712 E-score
22 | AATTATAC | 0.377 E-score
23 | AGAGGACT | -0.176 E-score
24 | AAAGAAAG | 0.132 E-score
25 | GATCTAAC | 0.12 E-score
26 | CAACTAAA | 0.249 E-score

Row | Sequence | binding signal
27 | ATTTCTAG | 0.333 E-score
28 | ATTAATCA | 0.232 E-score
29 | AACTAGAA | 0.395 E-score
30 | ACCGGCAG | -0.0541 E-score
31 | AGTTTTAC | 0.301 E-score
32 | ACTACTAC | 0.4 E-score
33 | CAATTACA | 0.189 E-score
34 | GGTCGCAA | 0.0661 E-score
35 | ACTGTTCT | 0.0222 E-score
36 | CAGCTGTA | 0.0605 E-score
37 | ATGTAGAA | 0.423 E-score
38 | ACCTACTA | 0.372 E-score
39 | ATATATGG | 0.299 E-score
40 | AAATGTAT | 0.281 E-score
41 | ATCTATTA | 0.312 E-score
42 | CCAGTTTC | -0.0817 E-score
43 | CCTCAGTA | 0.0795 E-score
44 | AACTACGA | 0.292 E-score
45 | CTTTCTAA | 0.162 E-score
46 | ACTAATCG | 0.0113 E-score
47 | CGTAGAAG | 0.128 E-score
48 | CCAAACGA | 0.042 E-score
49 | ATACTGTG | 0.0179 E-score
50 | ACTAGAGA | -0.0107 E-score
51 | CTAGTAAC | 0.303 E-score
52 | GCAATCTA | 0.361 E-score

Row | Sequence | binding signal
53 | AACTAAAA | 0.345 E-score
54 | AATACTCA | 0.174 E-score
55 | CGATCTAC | 0.371 E-score
56 | CCCGGCAC | -0.109 E-score
57 | GTGATATA | 0.25 E-score
58 | ATTTATGG | 0.218 E-score
59 | AACCTTAC | 0.0321 E-score
60 | CTAATGAA | 0.0765 E-score
61 | ATAAATAA | 0.329 E-score
62 | TACAACTA | 0.368 E-score
63 | AAATATTG | 0.295 E-score
64 | CACAGTAG | 0.0684 E-score
65 | ATTACGTA | 0.38 E-score
66 | GTTATAGA | 0.11 E-score
67 | ATCGATAA | 0.332 E-score
68 | ATTAATGG | 0.0209 E-score
69 | GTACCATA | 0.339 E-score
70 | GGAAACTA | 0.362 E-score
71 | CCCGGCCG | -0.162 E-score
72 | CAATGGTA | 0.322 E-score
73 | CTATTGTA | 0.381 E-score
74 | ATCTGGTC | -0.135 E-score
75 | ATATGTAA | 0.286 E-score
76 | ACGCTTGC | -0.1 E-score
77 | AATATACT | 0.395 E-score
78 | GTTGAGGA | -0.0613 E-score

Row | Sequence | binding signal
79 | GAGTAGAA | 0.202 E-score
80 | GTTAATAA | 0.303 E-score
81 | CCTCTTGA | -0.196 E-score
82 | GTAACTAC | 0.394 E-score
83 | ACAAGCCT | -0.083 E-score
84 | ATATAGGA | 0.195 E-score
85 | TAAATAAA | 0.231 E-score
86 | CGAAAGGC | -0.183 E-score
87 | CTATTTTA | 0.325 E-score
88 | CGCGACAG | 0.0354 E-score
89 | CAGAACTA | 0.301 E-score
90 | AGTCTGCG | 0.0274 E-score
91 | CCTCCAAC | -0.135 E-score
92 | ACTAGATC | 0.327 E-score
93 | CTGGAACA | -0.0188 E-score
94 | AATATTTA | 0.325 E-score
95 | GGTAAAAA | 0.349 E-score
96 | GAACTATC | 0.292 E-score
97 | ATAACTAG | 0.243 E-score
98 | AGTAAATG | 0.19 E-score
99 | AACTAGGT | 0.361 E-score
100 | GACTAGGA | -0.00844 E-score
101 | CATCGACA | 0.0503 E-score
102 | AATATATA | 0.469 E-score
103 | CAGTGCGG | -0.0903 E-score
104 | CTCAACTA | 0.13 E-score

Row | Sequence | binding signal
105 | CGTAATAG | 0.318 E-score
106 | GGTGTCGA | -0.128 E-score
107 | TGATGTAA | 0.134 E-score
108 | CCGAATAG | -0.00823 E-score
109 | ATGATAGC | 0.179 E-score
110 | AGCGCAAA | 0.0549 E-score
111 | CTACGGTA | 0.175 E-score
112 | CAATATCA | 0.183 E-score
113 | AACGGTGG | 0.0395 E-score
114 | GTACATTA | 0.262 E-score
115 | CTATACTC | 0.137 E-score
116 | CTTTAAAG | 0.0411 E-score
117 | ATAGTAAT | 0.392 E-score
118 | AAATGTAA | 0.389 E-score
119 | CTTCACAA | 0.035 E-score
120 | GCGGTATA | 0.347 E-score
121 | ATTCTACC | 0.442 E-score
122 | CTATTATA | 0.366 E-score
123 | ACCTCCAA | -0.0283 E-score
124 | AAGGATCA | -0.129 E-score
125 | CATCGTAA | 0.169 E-score
126 | ATTACCTA | 0.382 E-score
127 | AACTAGCG | 0.241 E-score
128 | AGGCTTAA | -0.159 E-score
129 | ACATAACC | 0.0404 E-score
130 | CTAGTTCC | 0.188 E-score

Row | Sequence | binding signal
131 | TTGGTAAA | 0.217 E-score
132 | AAATTACT | 0.386 E-score
133 | ACCAGTGC | -0.175 E-score
134 | ACCTTAGA | 0.00282 E-score
135 | CACTGCTA | 0.106 E-score
136 | ACCTACAG | 0.0467 E-score
137 | ACTATATG | 0.267 E-score
138 | AAAATAGC | 0.179 E-score
139 | AGATAGAT | 0.386 E-score
140 | TAAATCGA | 0.0795 E-score
141 | CTAGTTCA | 0.152 E-score
142 | ACACTAGA | 0.197 E-score
143 | CAAACCTA | 0.145 E-score
144 | ACCATGCT | -0.182 E-score
145 | AATAGAAA | 0.371 E-score
146 | AGACTGTC | 0.0207 E-score
147 | AACCGGTA | 0.274 E-score
148 | AACAGGCG | -0.0571 E-score
149 | AATCTAGG | 0.231 E-score
150 | AGAGCTAG | -0.0248 E-score
151 | AAACCTAA | 0.124 E-score
152 | GATAGTAA | 0.406 E-score
153 | GGACTCTA | -0.165 E-score
154 | ATAGGTCC | 0.123 E-score
155 | TACTATCA | 0.35 E-score
156 | AACGAAGC | -0.108 E-score

Row | Sequence | binding signal
157 | CTAGTTTC | 0.413 E-score
158 | CTGCCCAC | -0.168 E-score
159 | CTAGAGAA | 0.193 E-score
160 | CGTGGTAG | 0.295 E-score
161 | AATGTTGT | 0.154 E-score
162 | ACCGGTGG | -0.196 E-score
163 | TGGTATAA | 0.349 E-score
164 | TCGATTAA | 0.142 E-score
165 | AGTGATAA | 0.145 E-score
166 | GGTAGCAA | 0.241 E-score
167 | AGATATCG | 0.218 E-score
168 | GTTATACA | 0.213 E-score
169 | ATCTAATG | 0.241 E-score
170 | GTAGAGAA | 0.189 E-score
171 | CCTAGTAC | 0.125 E-score
172 | ATGTCGGC | 0.0255 E-score
173 | GAGTACTA | 0.13 E-score
174 | GAGTGAAA | -0.103 E-score
175 | AGCCATAT | 0.162 E-score
176 | ATCTACCC | 0.25 E-score
